Common to all, as to test: NCI-60 one-dose screen, 48 h (100 = growth as untreated, 0 = no growth, -100 = all killed)
Common to all, as to details: 10 µM unless noted

In test [1] the test system is HCT-15 colon.
The subject of test [2] is HT29 colon.
In test [3] the test system is SNB-75 CNS.
Test [4] deals with SNB-19 CNS.
For test [5], the system named is U251 CNS.
For test [6], the system named is PC-3 prostate.
Test [7] has as its system SK-MEL-5 melanoma.
The subject of test [8] is UACC-62 melanoma.
Test [9] deals with LOX IMVI melanoma.
Test [10] relates to SK-MEL-28 melanoma.

The values that follow come from PubChem BioAssay (NCI).

Compounds without any hit were thinned out: in the full panel of roughly 83,000, 20% have a hit.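 Each cell line was grown in a 96-well plate and treated with one concentration of compound for 48 hours. Values below 10 were considered active.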 Unmarked numbers belong to inactive results. The source made the active and inactive calls.

Regarding `N#Cc1cc(-c2ccnc(Nc3ccc(N4CCN(C5COC5)CC4)cc3)n2)ccc1N1CCCC1`, the growth was 41.9% in test [1]; 18.6% in test [2]; 15.7% in test [3]; 117% in [4]; 75.7% in test [5]; 64.4% in test [6]. Also, the growth was 62.2% in test [7], 87.1% in test [8], 40% in [9] and 77.2% in test [10].
Take `C=CC[n+]1cccc2c3ccccc3ccc21`: the growth was 94.7% in test [1]; 47.3% in test [2]; 49.8% in test [3]; 26.5% in [4]; 16.6% in test [5]; 43.7% in test [6]. Further, the growth is -39.8% (active) in test [7], 61% in test [8], 61.8% in test [9] and 69% in test [10].
On to `Oc1ccc(Cl)c(Nc2ncnc3c2cnn3CC(Cl)c2ccc(Br)cc2)c1` (stereo unspecified), for which the growth is 37.9% in test [1]; 57.2% in [2]; 3.71% (active) in test [3]; 57.4% in test [4]; 53.5% in test [5]; 44.5% in [6]. Further, the growth in test [7] was 48.8%; in test [8], 55.6%; in [9], 0.654% (active); in test [10], 78.4%.
As to `CCOC(=O)c1ccc(NC(=S)NC(=O)c2ccc(NC(=O)C(C)C)cc2OC)cc1`, the growth in [1] is 23.6%; in [2] it was 68.2%; in test [3], 51.1%; in test [4], 57.7%; in test [5] it was 63.4%; in [6] it was 18%. The growth in test [7] was -69% (active); in test [8] it was 30.2%; in [9], 45.6%; in test [10], 50.8%.
Consider `COc1ccc(/C=C/C(=O)c2ccc(S(=O)(=O)NCCNc3nc(N(C)C)nc(N4CCOCC4)n3)cc2)cc1`, for which the growth is 59.3% in test [1]; 81.1% in test [2]; 61.8% in test [3]; 77.4% in test [5]; 77.4% in test [6]; 94.6% in [7]. The growth was 76.9% in [8], 79.7% in [9] and 95.1% in test [10].
For `CN(C)c1nc(NCCNS(=O)(=O)c2ccc(C(=O)/C=C/c3ccc(F)cc3)cc2)nc(N2CCOCC2)n1`, the growth in test [1] was -29.8% (active); in test [2] it was -79.7% (active); in test [3], 58.5%; in test [5], -86.1% (active); in test [6], 49.2%; in test [7], 66.1%. In addition, the growth in test [8] is 55.2%; in test [9], -97.6% (active); in test [10], 97.2%.
Consider `COc1ccc(Nc2ncnc3sc4c(c23)CCN(Cc2ccccc2)C4)cc1`, for which the growth in test [1] was 74.9%; in test [2], 98.1%; in test [3], 89.2%; in test [5] it was 88.9%; in test [6], 68.8%; in test [7], 70.4%. Further, the growth was 43.5% in test [8], 52.2% in test [9] and 99.8% in [10].
Take `O=C(NNC(=O)c1ccc(OCc2nc3ccc(Cl)cc3[nH]2)cc1)Nc1ccc(Cl)c(C(F)(F)F)c1`: the growth was 97.6% in test [1]; 68.2% in [2]; 59.8% in test [3]; 30.7% in [5]; 33.3% in [6]; 70.4% in [7]. Also, the growth was 61.4% in test [8], 48.2% in test [9] and 52.8% in test [10].
For the molecule `NS(=O)(=O)c1cccc(Nc2nc(SCC(=O)c3ccc(F)cc3)nc3ccccc23)c1`, the growth is 8.07% (active) in test [1]; 18.3% in [2]; 28.3% in test [3]; -12% (active) in test [5]; 16.6% in test [6]; -29.1% (active) in test [7]. Besides, the growth in [8] was -49.8% (active); in test [9], -44.6% (active); in test [10], 26.8%.
Regarding `N#CC1=C(c2cccs2)Nc2c(c(-c3ccccc3)nn2-c2ccccc2)C12C(=O)Nc1ccccc12` (stereo unspecified), the growth was 11.9% in test [1]; 6.67% (active) in [2]; 60.5% in test [3]; 11.6% in test [5]; 6.98% (active) in test [6]; 23.9% in test [7]. For the same molecule, the figures for the growth in test [8], in test [9] and in test [10] were 48.5%, 61.6% and 15.2%, respectively.
Regarding `COC(=O)c1cc(C(=O)CBr)n2c1ccc1c3ccccc3ccc12`, the growth in test [1] was 39.3%; in test [2], 44.6%; in test [3], 90.2%; in [5] it was 39.4%; in [6], 53.1%; in test [7], 53.4%. Further, the growth is 51.2% in test [8], 31.9% in [9] and 92.3% in test [10].
Consider `COc1ccc2[nH]cc(-c3cc4nc(-c5cn(C)c6ncc(Br)cc56)cc(N)n4n3)c2c1`, for which the growth in test [1] was -70.5% (active); in test [2] it was -76.1% (active); in test [3] it was -56.9% (active); in test [5], -76.1% (active); in test [6], -39.5% (active); in test [7], -88.3% (active). Moreover, the results for the growth in [8], in [9] and in test [10] were -82.5% (active), -97.9% (active) and -92.4% (active), respectively.
Regarding `Nc1nn2c(-c3cc4cc(Br)ccc4oc3=O)ccnc2c1N=Nc1ccc(Br)cc1`, the growth in test [1] is 31.8%; in test [2] it was 28.8%; in test [3] it was 7.89% (active); in test [5], 6.85% (active); in test [6] it was 47.7%; in test [7], 22.7%. Further, the results for the growth in test [8], in [9] and in test [10] were 48.9%, 18% and 20.5%, respectively.
For `COc1cc(/C=C/C(=O)c2ccc(S(=O)(=O)NCCNc3nc(N(C)C)nc(N4CCOCC4)n3)cc2)cc(OC)c1OC`, the growth in test [1] was -100% (active); in [2], -100% (active); in test [3] it was 20%; in test [5], -100% (active); in [6], -76.5% (active); in test [7] it was 18.8%. The figures for the growth in test [8], in test [9] and in [10] were -21.7% (active), -100% (active) and -100% (active), respectively.
On to `O=C(Nc1ccc(-c2ccc3c(c2)NC(=O)/C3=C\c2ccc[nH]2)cc1)Nc1ccc(Cl)c(Cl)c1`, for which the growth was 41.4% in test [1]; 10.7% in test [2]; 52.1% in test [3]; 21.9% in [5]; 64.7% in test [6]; 74.7% in test [7]. In addition, the growth in test [8] was 42.4%; in test [9] it was 26.2%; in [10] it was 64.2%.
Regarding `ClC(Cn1ncc2c(Nc3cccc(Br)c3)nc(SCCN3CCOCC3)nc21)c1ccc(Br)cc1` (stereo unspecified), the growth in [1] is -76.9% (active); in test [2] it was -43% (active); in test [3], 59.8%; in [5] it was -4.38% (active); in [6] it was 21.3%; in test [7] it was -89.9% (active). For the same molecule, the growth was -44.3% (active) in test [8], -89.4% (active) in test [9] and -46.4% (active) in test [10].
Turning to `O=c1c(-c2nc(-c3ccccc3)c(-c3ccccc3)[nH]2)coc2ccc(F)cc12`, the growth in test [1] is 24.3%; in test [2], 68.1%; in test [3], 39%; in [5], 47.3%; in test [6], 41.9%; in test [7], 47.7%. For the same molecule, the growth was 49.9% in test [8], 65.9% in test [9] and 69.6% in test [10].
Consider `CCCCCCCCc1ccc(C(=O)Nc2cccc(O)c2)cc1`, for which the growth was 47.4% in test [1]; 78.7% in [2]; 103% in [3]; 77.5% in test [5]; 52.4% in test [6]; 46.6% in test [7]. Moreover, the growth was 69.4% in test [8], 64.7% in [9] and 83.4% in test [10].
With `CC[C@]12C=CCN3CC[C@@]4(c5ccc(OC)cc5N(C)[C@H]4[C@@](O)(C(=O)OC)[C@@H]1OC(=O)CCCC[P+](c1ccc(F)cc1)(c1ccc(F)cc1)c1ccc(F)cc1)[C@@H]32`, the growth in [1] was 102%; in test [2] it was 15.9%; in test [3], -5.3% (active); in [5] it was 13%; in [6], 15.7%; in test [7] it was -59.7% (active). Besides, the growth in test [8] is -69.6% (active); in test [9], 25%; in test [10], -54.9% (active).
On to `O=C(NNC(=O)c1ccc(OCc2nc3ccc(Cl)cc3[nH]2)cc1)Nc1ccc(Cl)c(Cl)c1`, for which the growth in test [1] is 98.9%; in test [3], 111%; in [4], 20.2%; in [5], -1.4% (active); in [6], 63.3%; in test [7], 56.5%. Further, the growth was 62.7% in test [8], 40% in [9] and 8.8% (active) in test [10].
Turning to `Cc1ccc(S(=O)(=O)Nc2ccc(-c3ccc4c(c3)NC(=O)/C4=C\c3ccc[nH]3)cc2)cc1`, the growth in [1] was 68.7%; in test [2] it was 78.5%; in test [3], 96.1%; in test [5], 77.3%; in test [6], 80.1%; in test [7], 99.1%. For the same molecule, the results for the growth in test [8], in [9] and in [10] were 89.8%, 91.7% and 95.9%, respectively.
As to `c1n[nH]cc1-c1nc2ccc3[nH]ncc3c2c2c1CC1(CC2)COC1`, the growth is 70.5% in test [1]; 52.1% in test [2]; -5.96% (active) in test [3]; 39.5% in [5]; 53% in [6]; 44.7% in test [7]. The growth in [8] was 18.7%; in test [9], 38.5%; in test [10] it was 44.5%.
For the molecule `COc1ccc2nc(NC(=O)c3ccc(N(C)C)cc3)sc2c1`, the growth was 59.4% in test [1]; 100% in test [2]; 101% in test [3]; 93.5% in test [5]; 71.3% in test [6]; 55.7% in [7]. The growth in [8] was 69.9%; in test [9] it was 87%; in test [10] it was 95%.
For the molecule `CC1=C(C(=O)OC(C)C)C(c2ccc(O)cc2)NC(=O)N1` (stereo unspecified), the growth in test [1] is 105%; in test [2] it was 107%; in test [3], 115%; in test [5] it was 103%; in test [6] it was 92.1%; in [7], 107%. In addition, the growth in test [8] was 95.4%; in test [9], 98%; in [10] it was 112%.
As to `Cc1ccccc1Nc1nnc(-c2c[nH]c3ccccc23)o1`, the growth was 16.8% in test [1]; 2.95% (active) in test [2]; 26% in test [3]; 11.8% in test [5]; 37.6% in test [6]; -17% (active) in test [7]. The growth in [8] was 28.4%; in test [9], 29.1%; in [10], 61.3%.
With `Cc1nc2sccn2c1-c1nnc(SCc2ccccc2)o1`, the growth in test [1] is 89.2%; in [2], 85.6%; in test [3], 106%; in test [5], 82.8%; in test [6], 82%; in test [7], 90%. Further, the figures for the growth in test [8], in [9] and in test [10] were 80.2%, 92.7% and 94.8%, respectively.
Turning to `Cc1ccc(S(=O)(=O)N(CCn2ccnc2[N+](=O)[O-])CCn2ccnc2[N+](=O)[O-])cc1`, the growth in [1] is 103%; in [2], 112%; in [3], 96%; in test [5], 102%; in [6], 94.9%; in test [7], 99.3%. For the same molecule, the figures for the growth in test [8], in test [9] and in [10] were 94%, 102% and 106%, respectively.
As for `C#CCCCNCCNc1ccnc2cc(Cl)ccc12`, the growth in [1] is 43.5%; in [2], 25.7%; in test [3] it was 100%; in [5], 84.3%; in [6], 73.1%; in test [7] it was 45.9%. In addition, the growth in test [8] was 73.5%; in test [9] it was 40.1%; in test [10], 79%.
